Assay results as given in PubChem BioAssay (EPA / NIEHS).
Several values for one entry are separate records, joined by “and”; a condition that tells them apart may be missing. Identical values can stand only once. The source holds several records for some structures; these can differ, active in one and inactive in another. Activity calls are given as the source filed them. How the source made its calls: active means hit-call score of the fitted dose curve at least 0.9, where 1 is the maximum; inactive means score below 0.9.

Key:
[1] = ATG_CRE_CIS: Attagene CIS-FACTORIAL HepG2 Assay for human cAMP Responsive Element (CRE) binding protein 3 (AID 2282926); conditions: HepG2 CRE cis-reporter, Attagene multiplexed mRNA; actives raise or lower the signal
Procedure, shortened: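 Liver-derived HepG2, transfected with a CRE-containing reporter panel, exposed 24 h; transcript levels sized and quantified by capillary electrophoresis of labelled amplicons; signal changes either way referenced to vehicle.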

[2] = target: CCAAT/enhancer-binding protein beta (Homo sapiens) (UniProt P17676); test: ATG_C_EBP_CIS: Attagene CIS-FACTORIAL HepG2 Assay for human CCAAT/Enhancer Binding Protein (C/EBP) beta (AID 2282927); conditions: HepG2 Attagene cis-factorial transcription factor reporter; actives raise or lower the signal
Procedure, shortened: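 Changes in reporter mRNA, rather than exogenous chimeric receptor activity, reflect native C/EBP signalling in transfected HepG2 cells dosed for 24 h; transcripts are detected by RT-PCR and capillary electrophoresis.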

[3] = ATG_CMV_CIS: Attagene CIS-FACTORIAL HepG2 Assay for human CMV (Internal Marker) (AID 2282928); conditions: HepG2 CMV promoter reporter, transcription factor profiling; actives raise or lower the signal;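 further: endpoint acts as a background internal control marker rather than a target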
Procedure, shortened: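 Readout: fluorescent reporter cDNA fragments separated by capillary electrophoresis after RT-PCR and HpaI cut. Cells: HepG2 carrying transfected cis-promoter reporter constructs, dosed 24 h. Endpoint serves as background internal-marker control, fit bidirectionally versus DMSO.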

[4] = ATG_DR4_LXR_CIS: Attagene CIS-FACTORIAL HepG2 Assay for human Liver X Receptor (LXR), DR4 submotif (AID 2282929); conditions: HepG2 Attagene DR4 cis-reporter, mRNA transcription; actives raise or lower the signal
Procedure, shortened: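 After transient transfection with multiplexed cis-promoter reporter units, HepG2 cells received test chemicals for 24 h. Reporter mRNA induction, detected by fluorescence after RT-PCR and capillary electrophoresis, was scored relative to DMSO.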

[5] = target: Aryl hydrocarbon receptor (Homo sapiens) (UniProt P35869); test: ATG_Ahr_CIS: Attagene CIS-FACTORIAL HepG2 Assay for human Aryl Hydrocarbon Receptor (Ahr) (AID 2282930); conditions: HepG2 AhR cis-factorial reporter transcription; actives raise or lower the signal
Procedure, shortened: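 HepG2, transient MRTU (cis) transfection, 24 h exposure. RNA → cDNA → PCR → 6-FAM primer extension → HpaI 2 h 37 C → CE. Fit: bidirectional, DMSO baseline.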

[6] = ATG_AP_1_CIS: Attagene CIS-FACTORIAL HepG2 Assay for human Activator Protein 1 (AP-1) (AID 2282931); conditions: HepG2 Attagene cis-factorial AP-1 reporter mRNA; actives raise or lower the signal
Procedure, shortened: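 After 24 h incubation with test chemical, RNA from transfected HepG2 cells was reverse-transcribed, amplified, fluorescently labelled and digested before capillary electrophoresis. Reporters were driven by cis-regulatory promoters; activity fitted bidirectionally versus DMSO.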

[7] = ATG_AP_2_CIS: Attagene CIS-FACTORIAL HepG2 Assay for human Activator Protein 2 (AP-2) (AID 2282932); conditions: HepG2 AP-2 cis-reporter, Attagene transcription factor profiling; actives raise or lower the signal
Procedure, shortened: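 Endogenous transcription factor activity is reported through transfected multiplex reporter constructs in HepG2, after 24 h of compound exposure. Transcripts were quantified by RT-PCR and capillary electrophoresis of fluorescent fragments. Bidirectional fit against DMSO.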

[8] = ATG_BRE_CIS: Attagene CIS-FACTORIAL HepG2 Assay for human Bone Morphogenetic Protein (BMP) Response Element (BRE) (AID 2282933); conditions: HepG2 BMP response element reporter, Attagene transcription factor profiling; actives raise or lower the signal
Procedure, shortened: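 HepG2 cells transiently transfected with CIS reporter units (endogenous TF activity, BMP response element), dosed 24 h. Reporter mRNA quantified by RT-PCR, fluorescent labelling and capillary electrophoresis; bidirectional fit vs DMSO baseline.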

[9] = target: Retinoic acid receptor alpha (Homo sapiens) (UniProt P10276); test: ATG_DR5_RAR_CIS: Attagene CIS-FACTORIAL HepG2 Assay for human Retinoic Acid Receptor Alpha (RARE), DR5 submotif (AID 2282934); conditions: HepG2 Attagene cis-factorial RARE DR5 reporter, mRNA; actives raise or lower the signal;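 on AC50: reporter responds to endogenous RAR alpha beta and gamma in HepG2 not RARA alone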
Procedure, shortened: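 HepG2, transient cis-reporter transfection, 24 h exposure. mRNA readout: RT-PCR, FAM label, HpaI cut, capillary electrophoresis. DMSO baseline, gain/loss fitting.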

[10] = target: Transcription factor E2F1 (Homo sapiens) (UniProt Q01094); test: ATG_E2F_CIS: Attagene CIS-FACTORIAL HepG2 Assay for human E2F Transcription Factor 1 (AID 2282935); conditions: HepG2 Attagene cis-reporter, E2F reporter RNA transcripts; actives raise or lower the signal
Procedure, shortened: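 Gain or loss of reporter transcript, fitted against DMSO, reflects E2F1-driven transcription. Transiently transfected HepG2 dosed 24 h before RNA isolation. Quantified by fluorescent RT-PCR products separated by capillary electrophoresis.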

[11] = ATG_E_Box_CIS: Attagene CIS-FACTORIAL HepG2 Assay for human Enhancer Box (E-box) (AID 2282936); conditions: HepG2 E-box cis-reporter transcription, actives raise or lower the signal
Procedure, shortened: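 E-box-driven reporter transcripts measured in transiently transfected HepG2 after 24 h exposure: RNA reverse-transcribed, PCR-amplified, fluorescently labelled, digested and resolved by capillary electrophoresis. Gain or loss relative to DMSO.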

[12] = ATG_M_61_CIS: Attagene CIS-FACTORIAL HepG2 Assay for M61 Transcription Factor (Internal Marker) (AID 2282937); conditions: HepG2 Attagene CIS-FACTORIAL M61 internal marker reporter; actives raise or lower the signal
Procedure, shortened: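 Using transiently transfected HepG2 liver cells, reporter transcript levels were assessed 24 h post-dosing by RT-PCR and capillary electrophoresis. Changes in either direction were fitted relative to DMSO controls.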

[13] = ATG_EGR_CIS: Attagene CIS-FACTORIAL HepG2 Assay for human Early Growth Response 1 (EGR1) (AID 2282938); conditions: HepG2 Attagene CIS-FACTORIAL EGR reporter mRNA; actives raise or lower the signal
Procedure, shortened: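 Fluorescent capillary-electrophoresis signal of reporter cDNA fragments serves as read-out. HepG2 cells bear transiently transfected cis-promoter reporter units and are exposed 24 h; gain- or loss-of-signal is fitted against DMSO.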

[14] = ATG_M_19_CIS: Attagene CIS-FACTORIAL HepG2 Assay for M19 Transcription Factor (Internal Marker) (AID 2282939); conditions: HepG2 Attagene CIS-FACTORIAL M19 internal marker reporter; actives raise or lower the signal
Procedure, shortened: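 HepG2 cells transiently transfected with cis-regulated multiplexed reporter units, dosed 24 h. Reporter mRNA quantified by RT-PCR and capillary electrophoresis; internal background marker fitted bidirectionally versus DMSO.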

[15] = ATG_ERE_CIS: Attagene CIS-FACTORIAL HepG2 Assay for Estrogen Response Element (ERE) (AID 2282940); conditions: HepG2 ERE cis-reporter, Attagene RNA transcript; actives raise or lower the signal
Procedure, shortened: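 HepG2 cells transiently transfected with multiplexed cis-element reporter units, measuring endogenous transcription factor activity; ERE reporter mRNA quantified after 24 h exposure by RT-PCR, fluorescent labelling, HpaI digestion and capillary electrophoresis. Bidirectional change versus DMSO.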

[16] = ATG_Ets_CIS: Attagene CIS-FACTORIAL HepG2 Assay for human Erythroblast Transformation Specific (ETS) (AID 2282941); conditions: HepG2 ETS cis-reporter transcription, actives raise or lower the signal
Procedure, shortened: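 RT-PCR/capillary electrophoresis fluorescence read-out of reporter mRNA; HepG2 transient multi-reporter transfection; 24 h compound exposure; gain or loss of signal fitted bidirectionally relative to DMSO.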

[17] = target: Hepatocyte nuclear factor 3-beta (Homo sapiens) (UniProt Q9Y261); test: ATG_FoxA2_CIS: Attagene CIS-FACTORIAL HepG2 Assay for human Forkhead box A2 (FOXA2) (AID 2282942); conditions: HepG2 cis-reporter transcription factor activity, 24 h; actives raise or lower the signal
Procedure, shortened: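 Fluorescence signal of reporter cDNA fragments, separated by capillary electrophoresis, reflects endogenous transcription factor activity in transfected HepG2 after 24 h. Both increases and decreases fitted against DMSO.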

[18] = ATG_FoxO_CIS: Attagene CIS-FACTORIAL HepG2 Assay for human Forkhead box O (FoxO) (AID 2282943); conditions: HepG2 Attagene cis-reporter, FoxO element, mRNA; actives raise or lower the signal
Procedure, shortened: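 Human hepatoma HepG2 cells carry transiently introduced reporter transcription units controlled by cis promoter elements. Chemical treatment lasted 24 h, and mRNA signal was compared with DMSO.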

[19] = ATG_GATA_CIS: Attagene CIS-FACTORIAL HepG2 Assay for human GATA Binding Protein (AID 2282944); conditions: HepG2 GATA cis-element reporter, Attagene multiplex mRNA; actives raise or lower the signal
Procedure, shortened: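 HepG2 cells transiently transfected with multiplexed cis-element reporter units measure endogenous GATA activity; after 24 h compound exposure, reporter mRNA quantified by RT-PCR and capillary electrophoresis. Changes fitted in both directions vs DMSO.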

Measured: AC50

Sequence of CCAAT/enhancer-binding protein beta (Homo sapiens) (P17676 whole entry, looked up): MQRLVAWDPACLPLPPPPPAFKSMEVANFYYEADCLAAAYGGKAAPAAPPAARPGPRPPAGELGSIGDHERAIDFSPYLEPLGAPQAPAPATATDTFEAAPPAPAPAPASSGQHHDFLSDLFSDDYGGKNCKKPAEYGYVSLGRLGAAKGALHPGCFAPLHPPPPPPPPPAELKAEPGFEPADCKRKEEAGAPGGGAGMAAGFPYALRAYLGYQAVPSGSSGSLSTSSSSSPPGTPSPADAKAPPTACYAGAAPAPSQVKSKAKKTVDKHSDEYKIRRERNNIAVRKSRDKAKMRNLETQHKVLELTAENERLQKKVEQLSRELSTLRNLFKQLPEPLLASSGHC
Sequence of Transcription factor E2F1 (Homo sapiens) (Q01094 whole entry, looked up): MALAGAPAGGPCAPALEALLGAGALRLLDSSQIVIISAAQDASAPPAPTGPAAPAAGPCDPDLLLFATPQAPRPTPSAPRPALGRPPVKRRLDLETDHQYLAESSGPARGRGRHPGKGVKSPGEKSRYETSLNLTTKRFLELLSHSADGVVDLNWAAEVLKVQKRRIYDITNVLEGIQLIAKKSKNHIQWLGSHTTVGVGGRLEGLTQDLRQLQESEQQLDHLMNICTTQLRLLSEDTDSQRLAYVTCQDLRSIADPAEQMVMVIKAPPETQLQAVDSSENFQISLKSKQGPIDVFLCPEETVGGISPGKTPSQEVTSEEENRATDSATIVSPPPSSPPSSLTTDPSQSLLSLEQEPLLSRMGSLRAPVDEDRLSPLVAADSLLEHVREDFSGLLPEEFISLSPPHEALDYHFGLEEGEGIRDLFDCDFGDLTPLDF
Sequence of Hepatocyte nuclear factor 3-beta (Homo sapiens) (Q9Y261 whole entry, looked up, the tested form may be a part): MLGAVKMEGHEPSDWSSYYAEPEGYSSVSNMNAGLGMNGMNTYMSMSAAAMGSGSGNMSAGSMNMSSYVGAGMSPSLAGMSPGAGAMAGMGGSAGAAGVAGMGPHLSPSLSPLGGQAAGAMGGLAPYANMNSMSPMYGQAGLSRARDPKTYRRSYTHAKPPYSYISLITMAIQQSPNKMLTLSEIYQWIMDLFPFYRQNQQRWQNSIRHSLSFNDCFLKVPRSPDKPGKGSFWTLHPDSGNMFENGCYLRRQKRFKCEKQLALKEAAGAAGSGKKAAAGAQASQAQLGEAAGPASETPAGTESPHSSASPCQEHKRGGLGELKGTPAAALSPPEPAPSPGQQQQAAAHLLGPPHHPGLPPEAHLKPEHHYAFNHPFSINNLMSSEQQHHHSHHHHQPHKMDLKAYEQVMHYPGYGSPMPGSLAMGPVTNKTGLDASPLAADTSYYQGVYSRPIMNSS
Sequence of Retinoic acid receptor alpha (Homo sapiens) (P10276 whole entry, looked up): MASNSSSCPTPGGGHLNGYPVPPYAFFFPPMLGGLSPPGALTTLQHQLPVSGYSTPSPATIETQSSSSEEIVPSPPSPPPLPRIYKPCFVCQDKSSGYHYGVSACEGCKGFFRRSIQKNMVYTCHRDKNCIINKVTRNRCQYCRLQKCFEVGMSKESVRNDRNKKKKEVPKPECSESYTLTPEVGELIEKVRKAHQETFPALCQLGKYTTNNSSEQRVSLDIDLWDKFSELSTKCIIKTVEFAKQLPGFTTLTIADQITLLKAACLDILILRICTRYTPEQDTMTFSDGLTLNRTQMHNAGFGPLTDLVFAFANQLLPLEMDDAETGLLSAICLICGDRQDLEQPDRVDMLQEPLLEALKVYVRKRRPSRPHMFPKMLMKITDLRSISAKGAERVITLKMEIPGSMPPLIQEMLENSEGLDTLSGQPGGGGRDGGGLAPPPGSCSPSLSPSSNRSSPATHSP
Sequence of Aryl hydrocarbon receptor (Homo sapiens) (P35869 whole entry, looked up): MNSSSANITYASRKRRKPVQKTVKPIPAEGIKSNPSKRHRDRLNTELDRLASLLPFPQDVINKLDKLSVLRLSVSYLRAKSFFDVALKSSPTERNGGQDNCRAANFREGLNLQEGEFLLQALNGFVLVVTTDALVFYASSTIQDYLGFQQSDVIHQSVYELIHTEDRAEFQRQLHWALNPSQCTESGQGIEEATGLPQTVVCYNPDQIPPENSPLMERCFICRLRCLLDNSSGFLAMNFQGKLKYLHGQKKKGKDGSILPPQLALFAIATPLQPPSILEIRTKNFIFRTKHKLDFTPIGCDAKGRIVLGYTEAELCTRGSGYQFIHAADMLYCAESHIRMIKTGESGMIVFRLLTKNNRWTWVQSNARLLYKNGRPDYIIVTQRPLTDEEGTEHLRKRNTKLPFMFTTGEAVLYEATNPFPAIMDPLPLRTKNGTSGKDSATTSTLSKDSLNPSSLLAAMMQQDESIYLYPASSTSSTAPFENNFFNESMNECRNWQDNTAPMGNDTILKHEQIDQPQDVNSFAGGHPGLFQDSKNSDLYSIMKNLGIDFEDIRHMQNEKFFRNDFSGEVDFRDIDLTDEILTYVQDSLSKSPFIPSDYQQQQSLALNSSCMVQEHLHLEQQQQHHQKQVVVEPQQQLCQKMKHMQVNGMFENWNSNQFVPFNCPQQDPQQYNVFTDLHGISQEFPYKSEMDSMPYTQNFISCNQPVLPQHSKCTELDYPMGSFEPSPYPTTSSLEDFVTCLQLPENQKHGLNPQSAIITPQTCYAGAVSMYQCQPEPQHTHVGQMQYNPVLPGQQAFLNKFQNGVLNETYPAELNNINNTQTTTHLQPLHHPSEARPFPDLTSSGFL

CC(C)C(=O)Nc1ccc([N+](=O)[O-])c(C(F)(F)F)c1
active: [5] 135 µM | [6] 23.5 µM | [8] 65.1 µM
inactive: all other assays above

OC[C@H]1O[C@@H]2O[C@H]3[C@H](O)[C@@H](O)[C@@H](O[C@H]4[C@H](O)[C@@H](O)[C@@H](O[C@H]5[C@H](O)[C@@H](O)[C@@H](O[C@H]6[C@H](O)[C@@H](O)[C@@H](O[C@H]7[C@H](O)[C@@H](O)[C@@H](O[C@H]1[C@H](O)[C@H]2O)O[C@@H]7CO)O[C@@H]6CO)O[C@@H]5CO)O[C@@H]4CO)O[C@@H]3CO
active: [5] 33.5 µM
not listed: [17]
inactive: all other assays above

OC(O)(C(F)C(O)(O)C(F)(F)F)C(F)(F)F
active: [2] 78.9 µM and 82.9 µM | [3] 9 µM and 6.13 µM | [4] 37.9 µM and 4.59 µM | [7] 71 µM and 18.9 µM | [8] 6.79 µM | [15] 150 µM
inactive: [1] | [5] | [6] | [8] | [9] | [10] | [11] | [12] | [14] | [15] | [16] | [19]

FC(F)(F)C(F)(F)C(F)(F)C(F)(F)C(F)(F)C(F)(F)I
inactive: [1] | [2] | [3] | [4] | [5] | [6] | [7] | [8] | [9] | [10] | [11] | [12] | [14] | [16] | [17] | [19]
active: [9] 103 µM | [15] 24 µM and 27.1 µM

Cc1ccc(S(=O)(=O)NC(=O)NN2CCCCCC2)cc1
not listed: [13]
inactive: all other assays above

OCCNCCO
not listed: [13]
inactive: all other assays above

FC(F)C(F)(F)COCC1CO1 (stereo not drawn)
inactive: [1] | [2] | [3] | [4] | [5] | [6] | [7] | [8] | [9] | [10] | [11] | [12] | [13] | [14] | [15] | [16] | [19]
active: [15] 118 µM

Nc1ccn([C@@H]2O[C@H](CO)[C@@H](O)[C@@H]2O)c(=O)n1
active: [15] 6.66 µM
not listed: [17] | [18]
inactive: all other assays above

O=C(Cl)C(F)(F)C(F)(F)C(F)(F)C(=O)Cl
inactive: all assays above

O=C(N[C@H](CO)[C@H](O)c1ccc([N+](=O)[O-])cc1)C(Cl)Cl
inactive: all assays above

O=c1[nH]cnc2c1ncn2[C@H]1CC[C@@H](CO)O1
not listed: [17] | [18]
inactive: all other assays above

O=C1CN(N=Cc2ccc([N+](=O)[O-])o2)C(=O)N1
active: [3] 45.7 µM | [6] 68.5 µM | [15] 27.6 µM
not listed: [18]
inactive: all other assays above

C[Si](C)(C)C(F)(F)C(F)(F)C(F)(F)F
inactive: all assays above

NCC(F)(F)C(F)(F)C(F)(F)C(F)(F)F
not listed: [13] | [18]
inactive: all other assays above
